Several values for one entry are separate records, joined by “and”; a condition that tells them apart may be missing. Identical values can stand only once. Among all 5,500 compounds or so, about 2,000 (36%) were called active. Inconclusive results (about 18%) are left out. This is one part of the list. Unmarked numbers belong to inactive results. Rule as the data show it: active = normalized growth mostly below about 0.91 (no sharp cut-off); inconclusive = no clear call, values can overlap the other calls; inactive = mostly above about 0.92.
Test: chemical genetic growth profiling, strain panel (AID 1159580);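 also: tested at 20 µM; growth read once vehicle control cultures reached saturation at 30 °C; 1 = growth at the plate median or of vehicle wells; lower values mean less growth of the strain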
Conditions: S. cerevisiae deletion strains, growth OD

CC(=O)OC1CCC23CC1(C)CCC2C(C)(C)CC3OC(C)=O (stereo unspecified)
normalized growth (locus YAL021C, strain ccr4, stronger effect = lower value): 1.04 | normalized growth (locus YAL026C, strain drs2, stronger effect = lower value): 1.02 | normalized growth (locus YAL030W, strain snc1, stronger effect = lower value): 0.996 | normalized growth (locus YBL061C, strain skt5, stronger effect = lower value): 1.01 | normalized growth (locus YBR009C, strain hhf1, stronger effect = lower value): 1.01 | normalized growth (locus YBR021W, strain FUR4, stronger effect = lower value): 1.01 | normalized growth (locus YBR023C, strain chs3, stronger effect = lower value): 0.981 | normalized growth (locus YBR171W, strain sec66, stronger effect = lower value): 0.999 | normalized growth (locus YBR229C, strain ROT2, stronger effect = lower value): 0.988 | normalized growth (locus YBR231C, strain swc5, stronger effect = lower value): 1.02 | normalized growth (locus YBR279W, strain paf1, stronger effect = lower value): 1.04 | normalized growth (locus YCL011C, strain gbp2, stronger effect = lower value): 0.995 | normalized growth (locus YCL016C, strain dcc1, stronger effect = lower value): 0.978 | normalized growth (locus YCL029C, strain bik1, stronger effect = lower value): 1.01 | normalized growth (locus YCL061C, strain MRC1, stronger effect = lower value): 1.01 | normalized growth (locus YCL069W, strain vba3, stronger effect = lower value): 0.991 | normalized growth (locus YCR088W, strain abp1, stronger effect = lower value): 0.992 | normalized growth (locus YDL005C, strain med2, stronger effect = lower value): 0.994 | normalized growth (locus YDL035C, strain GPR1, stronger effect = lower value): 1.01 | normalized growth (locus YDL040C, strain nat1, stronger effect = lower value): 0.999 | normalized growth (locus YDL074C, strain BRE1, stronger effect = lower value): 1.01 | normalized growth (locus YDL101C, strain DUN1, stronger effect = lower value): 1.04 | normalized growth (locus YDL134C, strain PPH21, stronger effect = lower value): 1.02 | normalized growth (locus YDL185W, strain tfp1, stronger effect = lower value): 1.03 | normalized growth (locus YDL192W, strain arf1, stronger effect = lower value): 0.974 | normalized growth (locus YDR001C, strain nth1, stronger effect = lower value): 0.984 | normalized growth (locus YDR069C, strain doa4, stronger effect = lower value): 1.01 | normalized growth (locus YDR101C, strain arx1, stronger effect = lower value): 0.98 | normalized growth (locus YDR137W, strain rgp1, stronger effect = lower value): 0.882 | normalized growth (locus YDR159W, strain sac3, stronger effect = lower value): 1.03 | normalized growth (locus YDR162C, strain NBP2, stronger effect = lower value): 0.95 | normalized growth (locus YDR195W, strain ref2): 1.03 | normalized growth (locus YDR297W, strain sur2, stronger effect = lower value): 1.01 | normalized growth (locus YDR318W, strain mcm21, stronger effect = lower value): 1 | normalized growth (locus YDR334W, strain swr1, stronger effect = lower value): 1.01 | normalized growth (locus YDR335W, strain msn5, stronger effect = lower value): 1 | normalized growth (locus YDR388W, stronger effect = lower value): 0.989 | normalized growth (locus YDR392W, strain spt3, stronger effect = lower value): 0.528 (active) | normalized growth (locus YDR502C, strain sam2, stronger effect = lower value): 1.01 | normalized growth (locus YEL003W, strain gim4, stronger effect = lower value): 1.03 | normalized growth (locus YEL037C, strain rad23, stronger effect = lower value): 1.01 | normalized growth (locus YEL061C, strain CIN8 (second series), stronger effect = lower value): 1 | normalized growth (locus YER015W, strain faa2, stronger effect = lower value): 1.02 | normalized growth (locus YER016W, strain bim1, stronger effect = lower value): 1 | normalized growth (locus YER110C, stronger effect = lower value): 1.03 | normalized growth (locus YER111C, strain swi4, stronger effect = lower value): 1.01 | normalized growth (locus YER155C, strain BEM2 (second series), stronger effect = lower value): 0.99 | normalized growth (locus YER155C, strain BEM2, stronger effect = lower value): 1.02 | normalized growth (locus YER167W, strain BCK2, stronger effect = lower value): 0.997 | normalized growth (locus YFR010W, strain ubp6, stronger effect = lower value): 1.05 | normalized growth (locus YGL078C, strain dbp3, stronger effect = lower value): 1 | normalized growth (locus YGL086W, strain mad1, stronger effect = lower value): 0.959 | normalized growth (locus YGL167C, strain pmr1, stronger effect = lower value): 0.993 | normalized growth (locus YGL173C, strain kem1, stronger effect = lower value): 1.03 | normalized growth (locus YGL227W, strain vid30, stronger effect = lower value): 1.01 | normalized growth (locus YGL240W, strain doc1, stronger effect = lower value): 1.01 | normalized growth (locus YGL248W, strain PDE1, stronger effect = lower value): 1.04 | normalized growth (locus YGL253W, strain hxk2, stronger effect = lower value): 1.02 | normalized growth (locus YGR078C, strain PAC10, stronger effect = lower value): 0.987 | normalized growth (locus YGR135W, strain pre9, stronger effect = lower value): 1.02 | normalized growth (locus YGR252W, strain gcn5, stronger effect = lower value): 1.1 | normalized growth (locus YHR013C, strain ard1, stronger effect = lower value): 1.01 | normalized growth (locus YHR027C, strain rpn1, stronger effect = lower value): 1 | normalized growth (locus YHR030C, strain SLT2, stronger effect = lower value): 1.01 | normalized growth (locus YHR079C, strain IRE1 (second series), stronger effect = lower value): 0.995 | normalized growth (locus YHR079C, strain IRE1, stronger effect = lower value): 1.01 | normalized growth (locus YHR094C, strain hxt1, stronger effect = lower value): 0.998 | normalized growth (locus YHR129C, strain ARP1, stronger effect = lower value): 1 | normalized growth (locus YHR142W, strain chs7, stronger effect = lower value): 0.963 | normalized growth (locus YHR200W, strain rpn10, stronger effect = lower value): 0.995 | normalized growth (locus YIL066C, strain RNR3, stronger effect = lower value): 0.997 | normalized growth (locus YIL073C, strain SPO22, stronger effect = lower value): 0.995 | normalized growth (locus YIL125W, strain kgd1, stronger effect = lower value): 0.998 | normalized growth (locus YIR030C, strain dcg1, stronger effect = lower value): 0.988 | normalized growth (locus YJL092W, strain hpr5, stronger effect = lower value): 1.01 | normalized growth (locus YJL095W, strain BCK1 (second series), stronger effect = lower value): 1.01 | normalized growth (locus YJL095W, strain BCK1, stronger effect = lower value): 0.969 and 1.04 | normalized growth (locus YJL115W, strain asf1, stronger effect = lower value): 1.01 | normalized growth (locus YJL129C, strain trk1, stronger effect = lower value): 0.881 | normalized growth (locus YJL134W, strain LCB3, stronger effect = lower value): 0.998 | normalized growth (locus YJL154C, strain vps35, stronger effect = lower value): 1 | normalized growth (locus YJL164C, strain tpk1, stronger effect = lower value): 1.02 | normalized growth (locus YJL166W, strain qcr8, stronger effect = lower value): 0.993 | normalized growth (locus YJL168C, strain set2, stronger effect = lower value): 0.985 | normalized growth (locus YJL187C, strain SWE1 (second series), stronger effect = lower value): 1.07 | normalized growth (locus YJR043C, strain POL32, stronger effect = lower value): 1.04 | normalized growth (locus YJR066W, strain TOR1, stronger effect = lower value): 0.98 | normalized growth (locus YJR075W, strain HOC1, stronger effect = lower value): 0.999 | normalized growth (locus YKL009W, strain mrt4, stronger effect = lower value): 0.992 | normalized growth (locus YKL068W, stronger effect = lower value): 0.972 | normalized growth (locus YKL085W, strain MDH1 (second series), stronger effect = lower value): 0.967 | normalized growth (locus YKL085W, strain MDH1, stronger effect = lower value): 0.967 | normalized growth (locus YKL160W, strain elf1, stronger effect = lower value): 1 | normalized growth (locus YKR001C, strain vps1, stronger effect = lower value): 1.01 | normalized growth (locus YKR026C, strain gcn3, stronger effect = lower value): 0.991 | normalized growth (locus YKR091W, strain srl3, stronger effect = lower value): 0.981 | normalized growth (locus YLL001W, strain dnm1, stronger effect = lower value): 0.995 | normalized growth (locus YLL026W, stronger effect = lower value): 1 | normalized growth (locus YLL041C, strain sdh2, stronger effect = lower value): 0.994 | normalized growth (locus YLR027C, strain aat2, stronger effect = lower value): 1.01 | normalized growth (locus YLR039C, strain RIC1, stronger effect = lower value): 0.968 | normalized growth (locus YLR058C, strain SHM2, stronger effect = lower value): 1.05 | normalized growth (locus YLR102C, strain apc9, stronger effect = lower value): 1.01 | normalized growth (locus YLR113W, strain HOG1, stronger effect = lower value): 1 | normalized growth (locus YLR221C, strain rsa3, stronger effect = lower value): 1.01 | normalized growth (locus YLR258W, strain gsy2, stronger effect = lower value): 1.01 | normalized growth (locus YLR262C, strain YPT6 (second series), stronger effect = lower value): 0.961 | normalized growth (locus YLR262C, strain YPT6, stronger effect = lower value): 0.929 | normalized growth (locus YLR268W, strain sec22, stronger effect = lower value): 0.997 | normalized growth (locus YLR320W, strain mms22, stronger effect = lower value): 0.959 | normalized growth (locus YLR342W, strain FKS1 (second series), stronger effect = lower value): 1 | normalized growth (locus YLR342W, strain FKS1, stronger effect = lower value): 0.988 | normalized growth (locus YLR357W, strain rsc2, stronger effect = lower value): 1.07 | normalized growth (locus YLR370C, strain arc18, stronger effect = lower value): 1.04 | normalized growth (locus YLR371W, strain rom2, stronger effect = lower value): 0.959 | normalized growth (locus YLR384C, strain iki3, stronger effect = lower value): 0.997 | normalized growth (locus YLR418C, strain cdc73, stronger effect = lower value): 0.904 | normalized growth (locus YML016C, strain PPZ1, stronger effect = lower value): 1.02 | normalized growth (locus YML032C, strain rad52, stronger effect = lower value): 1.01 | normalized growth (locus YML120C, strain ndi1, stronger effect = lower value): 0.965 | normalized growth (locus YML124C, strain tub3, stronger effect = lower value): 0.99 | normalized growth (locus YMR058W, strain fet3, stronger effect = lower value): 1.03 | normalized growth (locus YMR078C, strain ctf18, stronger effect = lower value): 0.991 | normalized growth (locus YMR125W, strain sto1, stronger effect = lower value): 1 | normalized growth (locus YMR129W, stronger effect = lower value): 1 | normalized growth (locus YMR205C, strain PFK2, stronger effect = lower value): 0.924 | normalized growth (locus YMR223W, strain ubp8, stronger effect = lower value): 1 | normalized growth (locus YMR231W, strain pep5, stronger effect = lower value): 1.02 | normalized growth (locus YMR307W, strain GAS1, stronger effect = lower value): 0.976 | normalized growth (locus YNL067W, strain RPL9B, stronger effect = lower value): 1.01 | normalized growth (locus YNL071W, strain lat1, stronger effect = lower value): 0.836 (active) | normalized growth (locus YNL153C, strain GIM3, stronger effect = lower value): 1.03 | normalized growth (locus YNL183C, strain NPR1, stronger effect = lower value): 0.974 | normalized growth (locus YNL209W, strain ssb2, stronger effect = lower value): 1.01 | normalized growth (locus YNL233W, strain BNI4, stronger effect = lower value): 1.01 | normalized growth (locus YNL248C, strain rpa49, stronger effect = lower value): 1.04 | normalized growth (locus YNL250W, strain rad50, stronger effect = lower value): 1.03 | normalized growth (locus YNL271C, strain bni1, stronger effect = lower value): 0.996 | normalized growth (locus YNL298W, strain CLA4, stronger effect = lower value): 1 | normalized growth (locus YNL307C, strain MCK1, stronger effect = lower value): 0.943 | normalized growth (locus YNL322C, strain KRE1 (second series), stronger effect = lower value): 1.01 | normalized growth (locus YNL322C, strain KRE1, stronger effect = lower value): 1 | normalized growth (locus YNR049C, strain mso1, stronger effect = lower value): 0.984 | normalized growth (locus YNR052C, strain pop2, stronger effect = lower value): 1.01 | normalized growth (locus YOL012C, strain htz1): 0.724 | normalized growth (locus YOL147C, strain pex11, stronger effect = lower value): 1 | normalized growth (locus YOR001W, strain rrp6, stronger effect = lower value): 1.04 | normalized growth (locus YOR061W, strain CKA2, stronger effect = lower value): 1.03 | normalized growth (locus YOR069W, strain VPS5, stronger effect = lower value): 1.01 | normalized growth (locus YOR070C, strain gyp1, stronger effect = lower value): 1.01 | normalized growth (locus YOR080W, strain dia2, stronger effect = lower value): 1.02 | normalized growth (locus YOR083W, strain WHI5, stronger effect = lower value): 1.02 | normalized growth (locus YOR106W, strain vam3, stronger effect = lower value): 1.01 | normalized growth (locus YOR136W, strain idh2, stronger effect = lower value): 1.02 | normalized growth (locus YOR144C, strain elg1, stronger effect = lower value): 0.993 | normalized growth (locus YOR184W, strain ser1, stronger effect = lower value): 0.852 (active) | normalized growth (locus YOR231W, strain MKK1, stronger effect = lower value): 1.04 | normalized growth (locus YOR265W, strain rbl2, stronger effect = lower value): 1.02 | normalized growth (locus YOR270C, strain vph1, stronger effect = lower value): 0.851 | normalized growth (locus YOR290C, strain snf2, stronger effect = lower value): 0.977 | normalized growth (locus YOR316C, strain cot1, stronger effect = lower value): 1 | normalized growth (locus YPL051W, strain arl3, stronger effect = lower value): 0.994 | normalized growth (locus YPL078C, strain atp4, stronger effect = lower value): 0.941 | normalized growth (locus YPL106C, strain sse1, stronger effect = lower value): 1.07 | normalized growth (locus YPL240C, strain hsp82, stronger effect = lower value): 0.999 | normalized growth (locus YPL256C, strain CLN2, stronger effect = lower value): 1.02 | normalized growth (locus YPR119W, strain clb2, stronger effect = lower value): 0.988 | normalized growth (locus YPR141C, strain kar3, stronger effect = lower value): 0.971 | normalized growth (locus YPR163C, strain tif3, stronger effect = lower value): 0.991 | normalized growth (locus YPR167C, strain met16, stronger effect = lower value): 0.994 | normalized growth (strain wtn01, stronger effect = lower value): 0.985
